Compound activity as filed in PubChem BioAssay.
tim23-1 inh: growth inhibitors of tim23-1 mutant yeast, primary screen, luminescence, uHTS; inhibition, % at 20 µM; actives 1.3% (n = 330,000); S. cerevisiae tim23-1 growth, BacTiter-Glo luminescence, 24 h;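 active means growth inhibition of the mutant yeast at or above 50%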;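 further: temperature-sensitive mutant grown at 25 °C; plate controls were DMSO-treated mutant yeast for no effect and medium wells lacking yeast for full effect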
TIM10 inh: growth inhibitors of isogenic TIM10 control yeast, primary screen, counter-screen for tim10-1 yeast inhibitor project, luminescence, uHTS | AID 463195, 2010 | actives 1.4% (n = 330,000) | S. cerevisiae TIM10 strain growth, BacTiter-Glo luminescence, 24 h | inhibition, % at 10 µM;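 active means inhibition of 40% or more at the single tested concentration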;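 further: wild-type TIM10 isogenic control strain grown at permissive 25 °C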
NLRP3 yeast inh: NALP3 inflammasome inhibitors in reconstituted yeast, primary screen, luminescence, uHTS | Yeast reconstituted NLRP3/ASC/caspase-1, beta-gal luminescence, 24 h | inhibition, % at 10 µM | actives 0.39% (n = 330,000);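 active means inhibition of 50% or more; inactive means inhibition below 50%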;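 further: plate controls were induced DMSO wells for no effect and uninduced yeast grown without galactose for full effect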
SKKanGAS inh: S. pyogenes SKKanGAS growth inhibitors in kanamycin, primary screen, streptokinase expression inhibitor project, SKKanGAS strain, BacTiter-Glo luminescence. 6 h. inhibition, % at 7.5 µM. actives 1.3% (n = 300,000). AID 1662, 2009;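 active means mean replicate score, as percent of positive control median, at least 50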;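 further: strain carries kanamycin resistance gene driven by streptokinase promoter and grows in 40 µg/ml kanamycin; loss of luminescence reflects streptokinase promoter inhibition or plain growth inhibition; 0% = median of DMSO wells and 100% = positive control at its reference dose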
PfHsp90 set2: growth inhibition of PfHsp90-expressing yeast, primary screen, antimalarial PfHsp90 inhibitor project, S. cerevisiae, BacTiter-Glo luminescence, single point, set 2; BacTiter-Glo ATP, 48 h; yeast lacking PDR1 and PDR3 efflux regulators; AID 504621, 2011; actives 0.32% (n = 310,000); inhibition, % at 9.4 µM;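 active means every replicate shows inhibition above about 80%, whatever the replicate mean, limit read from the data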;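 further: 0% = DMSO neutral controls and 100% = 20 µM radicicol positive controls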
tim10-1 inh: growth inhibitors of tim10-1 mutant yeast, primary screen, luminescence, uHTS. inhibition, % at 20 µM. actives 2.2% (n = 330,000). AID 463190, 2010. S. cerevisiae tim10-1 ts strain growth, BacTiter-Glo, 24 h;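 active means inhibition of at least 40%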;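 further: mutant grown at 25 °C; 0% = DMSO wells with yeast and 100% = wells holding no yeast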
tim23-1 conf: tim23-1 mutant yeast growth inhibitors, confirmation, luminescence, single concentration; shares compounds with tim23-1 inh; S. cerevisiae tim23-1 growth, BacTiter-Glo luminescence, 24 h; inhibition, % at 20 µM; actives 83% (n = 4,400);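 active means inhibition above about 39% in either of two replicate wells at 20 µM, limit read from the data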;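 further: temperature-sensitive tim23-1 mutant grown at 25 °C; 0% = DMSO wells with yeast and 100% = medium wells without yeast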
* hit, by the source's call; . = not tested or not shown. Sampled rows, rich in hits. Any-hit rate of the full collection: about 4.5%.

SMILES	tim23-1 inh	TIM10 inh	NLRP3 yeast inh	SKKanGAS inh	PfHsp90 set2	tim10-1 inh	tim23-1 conf
COc1ccc(S(=O)(=O)N2CCOC23CCN(S(=O)(=O)c2cc(F)ccc2F)CC3)cc1	53.3*	-5.0	34.5	-3.3	14.8	34.7	38.2
COC(=O)C1=C(Nc2ccccc2NS(=O)(=O)c2ccc(C(F)(F)F)cc2Cl)CSC1	53.6*	33.9	16.0	8.9	-6.8	37.7	52.2*
O=C(NNC(=S)NC(=O)c1ccccc1)c1cccnc1	2.2	0.2	19.9	27.0	-8.8	21.9	.
COc1cc(OC)cc(C(=O)NCC(=O)OCc2nc3ccccc3s2)c1	20.9	10.6	19.3	2.0	-7.6	4.2	.
CC(C)c1ccc(CNc2ncccn2)cc1	5.4	-1.9	12.2	-2.6	-4.2	-4.8	.
O=C(Cn1cnc2c(OCc3ccccc3)ncnc21)N[C@H](CO)Cc1cc2ccccc2[nH]1	11.1	2.0	-4.8	.	3.7	3.0	.
CC(=O)N1CCN(C(=O)COC(=O)c2oc3ccccc3c2C)CC1	10.6	4.4	0.9	.	-0.8	-1.1	.
O=C(N/N=C/c1ccccn1)c1ccc(Cl)c(Cl)c1	61.5*	23.7	39.2	52.8*	-4.3	27.0	49.1*
O=C(CN1C(=O)NC(Cc2c[nH]c3ccccc23)C1=O)NC1CCCCC1 (configuration not stated)	-8.3	7.6	17.1	.	.	-20.3	.
Cc1ccc(S(=O)(=O)c2ncccc2N)cc1	-3.4	12.3	-7.3	4.4	0.8	-10.6	.
Cc1ccc(C(=O)CSc2nnnn2Cc2ccccc2)cc1C	50.5*	16.2	11.7	-4.0	23.4	22.0	49.0*
O=C(CN1CCc2ccccc2C1)Nc1ccccc1C(=O)NC1CC1	15.7	15.5	4.5	.	5.5	17.5	.
CC1(C)c2cc(Cl)ccc2-n2c1cc(O)c(-c1ccccc1)c2=O	61.7*	28.0	14.0	2.6	-22.6	23.2	57.5*
O=C(COc1ccc(S(=O)(=O)NCc2ccccc2)cc1)NCc1cccnc1	5.4	-12.6	-6.1	-5.5	8.2	-3.1	.
CCC(CC)c1nnc(NC(=O)C2CC(=O)N(C3CCCC3)C2)s1 (configuration not stated)	3.1	0.0	3.0	1.0	-15.3	3.6	.
COc1ccc(N2CCN(c3nc4cc(C)ccc4cc3C=O)CC2)cc1	52.0*	24.8	24.7	-5.0	25.5	-19.1	45.0*
Cc1ccc(CN2CCN(/N=C/c3cc(Br)cc(Br)c3O)CC2)cc1	59.3*	11.6	25.8	2.5	21.5	25.1	58.9*
CC(OC(=O)C1CC1C)C(=O)Nc1ncc(Cl)cc1Cl (configuration not stated)	17.6	5.6	14.2	-7.2	.	3.9	.
Nc1ncnc2c1ncn2[C@@H]1O[C@H](CO)C[C@H]1O	60.5*	-6.0	21.1	-8.9	8.9	25.7	65.3*
O=C(c1ccc2n[nH]nc2c1)N1CCN(c2ccc(C(F)(F)F)cn2)CC1	5.6	4.5	16.4	.	-10.9	2.2	.
Cc1ccc(OCCN2C(=O)C(=O)c3cc(C)ccc32)cc1	56.6*	21.7	7.4	5.7	-8.7	17.1	53.4*
COc1ccccc1/C=C/C(=O)N1CCc2cc(OC)c(OC)cc2C1C (configuration not stated)	39.9	20.8	22.1	-1.2	3.3	32.0	.
Cc1nc(SCc2nc3cc(Cl)c(F)cc3[nH]2)c2oc3ccccc3c2n1	55.8*	35.2	34.0	.	-10.8	33.1	50.2*
CCCCCCC1C(C#N)=C(N)OC2=C1C(=O)CC(C)(C)C2 (configuration not stated)	3.3	-15.0	12.3	-3.6	-5.1	13.6	.
CN(C(=O)CSc1nc2sc3c(c2c(=O)n1C)CCC3)C1CCS(=O)(=O)C1 (configuration not stated)	-1.0	-3.8	6.0	.	-2.8	-2.3	.
CCC(=O)NC(c1cc(Cl)c2cccnc2c1O)C(C)C (configuration not stated)	52.4*	-17.5	17.9	.	-1.4	37.9	52.5*
